Compound activity deposited in PubChem by National Center for Advancing Translational Sciences (NCATS).
Most compounds without a hit are left out; they make up all but 7.5% or so of the library.
SMN2 splice up – increases expression of the SMN2 splice variant | HEK293 SMN2-luciferase splicing reporter, luminescence, 30-36 h | Potency, µM (series often up to 46.1 µM), usual class: activators | 210,000 compounds, 2.8% hits | AID 1458; also: nearly all actives have a fitted effect of over 55% in size
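qHTS luciferase splicing reporter: luminescence rises when SMN2 exon 7 is included in transfected HEK293 cells. Compound exposure lasted 30-36 h at 37C, with 4.5 mM final sodium butyrate as control, followed by a ONE-Glo read.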
Rab9 prom act – activates the Rab9 promoter. Potency, µM (top dose mostly 9.22 µM), most hits filed as activators. Huh7 Rab9 promoter-luciferase reporter, luminescence, 24 h. 320,000 compounds, 2.8% hits; also: nearly all actives have a fitted effect of over 60% in size
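Luciferase signal after 10 min detection reagent at ambient indicates Rab9 promoter upregulation; stably transfected Huh7 cells were treated 24 h with compound in DMSO at 37 °C, 5% CO2.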
ELG1 genotoxic – genotoxicity induction in ELG1-luciferase HEK293T cells. AID 504466. Potency, µM (series often up to 46 µM), actives largely listed as activators. HEK293T ELG1-luciferase reporter, luminescence, 16 h. 330,000 compounds, 1.3% hits; also: nearly all actives have a fitted effect of over 60% in size
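HEK293T cells expressing luciferase-tagged ELG1 were exposed to compound or DMSO vehicle for 16 hr at 37 °C and 5% CO2. Luciferase activity was then measured with ONE-Glo after 30 min at room temperature.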
FLuc modulator – counter-screen for miR-21 project: firefly luciferase inhibitors or activators | purified FLuc, Km substrates, luminescence inhibition | Potency, µM (top dose mostly 57.5 µM), most hits filed as inhibitors | AID 588342 | 360,000 compounds, 6.9% hits; also: nearly all actives have a fitted effect of over 55% in size
Target sequence (P08659 whole entry, looked up): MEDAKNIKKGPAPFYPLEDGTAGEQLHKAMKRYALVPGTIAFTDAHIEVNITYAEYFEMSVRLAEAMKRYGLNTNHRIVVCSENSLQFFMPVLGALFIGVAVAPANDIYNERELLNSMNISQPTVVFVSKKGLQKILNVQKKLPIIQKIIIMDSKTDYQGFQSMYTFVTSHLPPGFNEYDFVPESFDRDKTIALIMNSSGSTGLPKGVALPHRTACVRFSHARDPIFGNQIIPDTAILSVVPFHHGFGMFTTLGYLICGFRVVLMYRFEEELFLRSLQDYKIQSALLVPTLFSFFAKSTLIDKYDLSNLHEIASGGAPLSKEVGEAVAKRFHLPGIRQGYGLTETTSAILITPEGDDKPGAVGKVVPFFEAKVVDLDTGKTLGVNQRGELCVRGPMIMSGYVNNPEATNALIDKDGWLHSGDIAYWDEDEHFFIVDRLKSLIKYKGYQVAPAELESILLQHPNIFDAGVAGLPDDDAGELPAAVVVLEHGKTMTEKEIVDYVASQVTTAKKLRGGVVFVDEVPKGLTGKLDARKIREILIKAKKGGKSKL
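Purified P. pyralis luciferase, 10 nM final, with Km-level 10 uM D-luciferin and 10 uM ATP in 50 mM Tris acetate pH 7.5, 10 mM Mg acetate, 0.01% Tween-20, 0.05% BSA; 6-point qHTS titration about 60 µM downward; luminescence read.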
NPC1 prom act – activates the NPC1 promoter. Huh7 NPC1 promoter luciferase reporter, 24 h. Potency, µM (doses to about 9.22 µM), most hits filed as activators. 320,000 compounds, 2.4% hits; also: nearly all actives have a fitted effect of over 60% in size
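Cells: Huh7 expressing luciferase under the NPC1 promoter, 1500/well. Seeded 2 h, compound added, incubated 24 h at 37 °C. Luciferase reagent, 10 min ambient, then luminescence.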
Hits are given with their value; – = inactive; ? = inconclusive; · = no result given. Calls follow the shape of the dose curve; as a rule, active = well fitted curve in the direction sought with a large enough effect; inconclusive = small, poorly fitted or top-dose-only effect, or another doubt; inactive = no such curve, though single readings can be large; an effect the other way counts as inactive or inconclusive.

SMILES	SMN2 splice up	Rab9 prom act	ELG1 genotoxic	FLuc modulator	NPC1 prom act
Cc1ccccc1C(=O)Nc1cccc(C(=O)N/N=C/c2ccc3c(c2)OCO3)c1	·	?	–	3µM	–
COc1cc(/C=N/N=C2/NC(=O)C(Cc3ccccc3)S2)ccc1O (stereo not given)	–	–	–	2.39µM	–
Cc1cc2nn(-c3cccc4ccccc34)nc2cc1NC(=O)c1cccs1	–	–	–	–	–
COc1ccc(NC(=O)c2sc3nc4c(cc3c2N)CCCCCC4)cc1OC	–	·	·	–	·
CCOC(=O)CSc1nc2ccccc2c(=O)n1C	?	–	–	–	–
COCCN1C(=O)c2ccc(C(=O)Nc3cccnc3)cc2C1=O	·	–	–	–	–
COc1ccc2c(c1)CCc1c-2nc2ccccc2c1N1CCOCC1	·	–	–	5.36µM	–
C[C@]12C[C@@](C)(C=C1/C=C/c1ccccc1)C(=O)C[C@H]2c1ccccc1	–	·	·	·	·
COc1ccc(C(=O)N/N=C/c2c[nH]c3ccccc23)cc1	·	–	–	13.5µM	?
O=C(Nc1cccc(S(=O)(=O)N2CCOCC2)c1)c1cc2c(s1)CCC2	–	–	–	15.1µM	–
Cc1ccc(C)c(C(=O)COC(=O)CCCC(=O)Nc2cc(C(F)(F)F)ccc2Cl)c1	–	–	–	4.78µM	–
Cc1ccccc1NC(=O)c1cccnc1	·	–	–	–	–
COc1ccc(-c2cn(-c3ccccc3)nc2C(=O)O)cc1OC	·	–	–	12µM	–
O=C(Nc1ccc2c(c1)Cc1ccccc1-2)c1ccncc1	–	–	–	?	–
COC(=O)c1cc(-c2cccc(OC)c2)on1	–	–	–	12µM	–
O=C(NC1CC1)c1cc(-c2ccco2)nc2ccccc12	·	–	–	–	–
CNC(C)C#Cc1ccc2sc3cccc(OC)c3c(=O)c2c1 (stereo not given)	·	–	–	?	–
COC(=O)[C@@]12CCCCN1[C@H](c1ccc(-c3cccc(Cl)c3)cc1)[C@@H]1C(=O)N(C)C(=O)[C@@H]12	·	·	–	·	·
Cc1ccc(N2C(S)=C(C#N)C(=O)NC2c2cccs2)cc1 (stereo not given)	4.47µM	–	–	–	–
CC(OC(=O)c1nsc(Cl)c1Cl)C(=O)NCc1ccco1 (stereo not given)	–	–	–	–	–
Cc1cc(C)cc(OC(=O)c2cc(-c3ccc4c(c3)OCCO4)on2)c1	·	·	·	–	·
COC(=O)c1nc(-c2ccc(C)cc2)oc1N(C)C	–	–	–	19µM	–
O=c1cc2c(nn1Cc1cccc([N+](=O)[O-])c1)-c1ccccc1CC2	–	–	–	–	–
COc1ccc(-c2noc(CSc3nc(N)cc(=O)[nH]3)n2)cc1	·	–	–	21µM	–
N#C/C(C(=O)N1CCCCC1)=C1\Nc2ccccc2S1	17.8µM	2.82µM	?	10.7µM	?
SMILES	SMN2 splice up	Rab9 prom act	ELG1 genotoxic	FLuc modulator	NPC1 prom act
CN1C(=O)/C(=C/c2ccc(C(=O)Nc3ccc(O)cc3C(=O)O)cc2)SC1=S	·	–	–	21µM	–
CCC(Oc1ccccc1C)C(=O)N1CCCN(C)CC1 (stereo not given)	·	–	–	–	–
O=C(CCNC(=O)c1ccc(Br)cc1)NNC(=O)c1ccccc1O	·	–	–	–	–
CCc1ccc(NC(=O)c2cc(-c3ccc4c(c3)OCO4)on2)cc1	·	–	–	–	–
CC(=O)Oc1ccc(N(c2ccccc2)S(=O)(=O)c2ccc(C)cc2)cc1	·	–	–	–	–
O=C(COc1cccnc1[N+](=O)[O-])c1c[nH]c2ccccc12	·	–	–	?	–
CCn1c(C)nc2cc(C(=O)N/N=C/c3ccccc3C)ccc21	15.8µM	1.12µM	?	10.7µM	1.78µM
NC(=O)C1CCN(Cc2ccc(OCc3ccccc3)cc2)CC1	·	?	?	15.1µM	2.51µM
CN(C)c1ccc(N=c2sc3ccccc3n2C)cc1	–	?	6.5µM	6µM	?
CN=c1scc(-c2ccc(F)cc2)n1/N=C/c1ccc(O)c(O)c1	?	–	–	0.675µM	–
O=c1[nH]c(C2CCN(S(=O)(=O)c3cccc([N+](=O)[O-])c3)CC2)nc2c1nnn2Cc1ccccc1	·	–	–	–	–
CN1CCN(C(=O)Cn2c(-c3cccs3)cc3cc(Cl)ccc32)CC1	·	·	·	–	·
O=C(/C=C/c1ccccc1Cl)Nc1cccnc1	·	1.78µM	4.11µM	1.35µM	1.12µM
COC(=O)CSc1nc2cc3c(cc2cc1C)OCCO3	–	–	–	–	–
O=CN/N=C/c1c(O)ccc2ccccc12	·	–	–	–	–
CCC(=O)Nc1cc2nn(-c3ccc(C)cc3)nc2cc1C	–	?	?	0.107µM	?
CC(C)(C)SCCNC(=O)/C=C/c1ccccc1	·	?	?	19µM	?
COc1ccc(Nc2cc(C)nc(N3CCOCC3)n2)cc1	–	–	–	?	–
Cc1ccsc1/C=N/NC(=O)c1ccc(Cn2cc(Br)cn2)o1	–	–	–	–	–
CCOc1ccc2nc(NC(=O)CN3C(=O)C4CCCCC4C3=O)sc2c1 (stereo not given)	·	–	–	6µM	–
Nc1ccc(-c2nnc(-c3ccc(N)cc3)o2)cc1	·	3.5µM	16µM	3.4µM	3.5µM
Cc1c(NC(=O)c2cc(-n3cnnc3)ccc2Cl)cccc1-c1nc2ccccc2s1	5.6µM	3.5µM	–	0.6µM	?
O=C1NN(c2ccccc2)C(=O)/C1=C/c1ccc(-c2ccc(C(=O)O)cc2)o1	·	–	–	21µM	–
O=C(Nc1ccc(F)cc1)Nc1nnc(-c2ccco2)s1	–	2.8µM	–	–	?
Brc1ccccc1OCCCCCN1CCCC1	–	–	–	–	–
SMILES	SMN2 splice up	Rab9 prom act	ELG1 genotoxic	FLuc modulator	NPC1 prom act
CCN(CC)S(=O)(=O)c1cc(C(=O)Nc2cc(C)[nH]n2)ccc1Cl	·	2.5µM	?	8.5µM	2.2µM
O=c1nc(Nc2ccccc2)oc2ccccc12	·	?	?	17µM	2.8µM
O=C(NCc1ccccc1)c1ncn(Cc2ccccc2)c1C(=O)NCc1ccccc1	·	–	–	–	–
Cc1ccc2c(c1)N(C(=O)CCC(=O)N1CCN(c3ccccn3)CC1)CCO2	·	–	–	–	–
CCOC(=O)N1CCN(C(=O)CN2C(=O)COc3ccc(S(=O)(=O)N4CCOCC4)cc32)CC1	·	–	–	–	–
CS(=O)(=O)Nc1ccc(C(=O)CC(=O)Nc2ccc([N+](=O)[O-])cc2)cc1	·	–	–	–	–
CCCOC1CCCN(C(=O)CCc2nnc(-c3ccc4c(c3)OCO4)o2)C1 (stereo not given)	·	3.2µM	?	?	?
N=c1oc2ccc3ccccc3c2cc1-c1nc(-c2ccccc2)cs1	–	–	–	–	–
CC(=O)c1c(C)[nH]c(C(=O)NNC(=O)COc2cc(C)ccc2C(C)C)c1C	·	·	–	·	·
CCCCC(=O)OCC(=O)Nc1ccc(OC(F)F)cc1	–	–	–	?	–
O=C(Cc1cc(=O)[nH][nH]1)N/N=C/c1ccccc1Cl	–	–	–	–	–
O=C(CSCc1ccc(Cl)cc1Cl)Nc1ccc(O)cc1C(=O)O	·	–	–	?	–
